Assay results: PubChem BioAssay AID2330 (Broad Institute, 2010)
In all, about 37,000 compounds went through this assay and about 2,800 (7.6%) were called active. Not shown: some 1% with an inconclusive outcome. No stated cut-off is given here; in the data, active means inhibition above about 80%; inconclusive means no clear call, values can overlap the other calls; inactive means below that. The full list was thinned out, with actives kept by preference.

test: NOMO-1 AML cell viability reduction, primary screen, STK33 inhibitor project, CellTiter-Glo luminescence (AID 2330); settings: NOMO-1 AML viability, 72 h, hits give high values, concentration not given here

Q: With `CCOC(=O)c1nnn2c3ccccc3c(=O)n(C)c12` as the compound, how does the inhibition read?
A: -3.54% (inactive)

Q: For `CN1CCN(C(=O)CCc2nc(-c3ccc(Cl)cc3)no2)CC1`, which inhibition is on record?
A: -5.54% (inactive)

Q: With `COc1ccc(N(CC(=O)Nc2ccccc2F)S(C)(=O)=O)cc1` as the compound, how does the inhibition read?
A: 40.4% (inactive)

Q: Which inhibition does the source give for `O=C(CCn1cnc2ccccc2c1=O)Nc1cccc(C(F)(F)F)c1` here?
A: -23.9% (inactive)

Q: Which inhibition does the source give for `Cc1ccc(S(=O)(=O)Nc2ccc3c(c2)C(=O)N([C@@H](C)CO)C[C@@H](C)[C@@H](CN(C)Cc2ccncc2)O3)cc1` here?
A: 22.8% (inactive)

Q: With `CCCCCCc1ccc(O)cc1O` as the compound, how does the inhibition read?
A: 108% (active)

Q: Which inhibition does the source give for `COc1cc(C2OC(c3ccc(O)c(OC)c3)C(C)(O)C2C)ccc1O` (configuration not stated) here?
A: 119% (active)

Q: Which inhibition does the source give for `COc1ccc(-c2cc(C(F)(F)F)n3nc(C(=O)NCCCN4CCOCC4)cc3n2)cc1OC` here?
A: 2.66% (inactive)

Q: With `NC(=O)c1c(NC(=O)c2cnn3c(C(F)F)cc(-c4ccccc4)nc23)sc2c1CCCC2` as the compound, how does the inhibition read?
A: 112% (active)

Q: With `COc1ccc(N(C(C)C(=O)Nc2cccc(Br)c2)S(C)(=O)=O)cc1` (configuration not stated) as the compound, how does the inhibition read?
A: -13.9% (inactive)

Q: For `Cc1ccc(S(=O)(=O)N(C)C[C@H]2Oc3ccc(NC(=O)Cc4cn(C)c5ccccc45)cc3CC(=O)N([C@@H](C)CO)C[C@H]2C)cc1`, which inhibition is on record?
A: 15.7% (inactive)

Q: For `Nc1nnc(SCCN2C(=O)c3ccccc3S2(=O)=O)s1`, which inhibition is on record?
A: 32.8% (inactive)

Q: Which inhibition does the source give for `O=C(/C=C/c1ccccc1)NCCCCNCCCNC(=O)/C=C/c1ccccc1` here?
A: 11.1% (inactive)

Q: Which inhibition does the source give for `COc1ccc(NC(=O)N(C)C[C@@H]2Oc3ccc(NS(C)(=O)=O)cc3C(=O)N([C@@H](C)CO)C[C@@H]2C)cc1` here?
A: 22.3% (inactive)

Q: For `Cc1noc(C)c1NC(=O)Nc1ccc2c(c1)CC(=O)N([C@@H](C)CO)C[C@@H](C)[C@@H](CN(C)Cc1ccc(Cl)c(Cl)c1)O2`, which inhibition is on record?
A: 58.1% (inactive)

Q: For `Cc1nnc(SCC(=O)N2CCc3ccccc32)n1-c1ccccc1`, which inhibition is on record?
A: 10% (inactive)

Q: Which inhibition does the source give for `CS(=O)(=O)N(CC(=O)Nc1ccc(F)c(F)c1)c1ccccc1F` here?
A: -8.09% (inactive)

Q: With `OC(c1nc2ccccc2[nH]1)C(O)C(O)C(O)c1nc2ccccc2[nH]1` (configuration not stated) as the compound, how does the inhibition read?
A: -2.04% (inactive)

Q: With `C[C@@H]1CN([C@H](C)CO)C(=O)c2cccc(NC(=O)Nc3ccc(F)cc3)c2O[C@@H]1CN(C)Cc1ccc(C(F)(F)F)cc1` as the compound, how does the inhibition read?
A: 35.7% (inactive)

Q: Which inhibition does the source give for `C[C@H]1CN([C@@H](C)CO)C(=O)c2cc(NC(=O)CCN3CCOCC3)ccc2O[C@@H]1CN(C)C(=O)Nc1ccc(C(F)(F)F)cc1` here?
A: 22.5% (inactive)

Q: With `C[C@H](CO)N1C[C@H](C)[C@H](CN(C)S(C)(=O)=O)Oc2ccc(NC(=O)c3ccncc3)cc2CC1=O` as the compound, how does the inhibition read?
A: -14.9% (inactive)

Q: With `C[C@H](CO)N1C[C@H](C)[C@H](CN(C)Cc2ccc(Oc3ccccc3)cc2)Oc2c(NC(=O)CCCCCC(=O)Nc3ccccc3N)cccc2C1=O` as the compound, how does the inhibition read?
A: 139% (active)

Q: With `C[C@H]1CN([C@@H](C)CO)C(=O)c2cc(NC(=O)Nc3cccc4ccccc34)ccc2O[C@@H]1CN(C)C` as the compound, how does the inhibition read?
A: -2.04% (inactive)

Q: Which inhibition does the source give for `C[C@H](CO)N1C[C@H](C)[C@H](CN(C)C(=O)Nc2ccccc2)Oc2c(NC(=O)Nc3ccc(C(F)(F)F)cc3)cccc2C1=O` here?
A: 96.2% (active)

Q: With `C[C@@H]1CN([C@@H](C)CO)C(=O)c2cc(NC(=O)C3CCCCC3)ccc2O[C@@H]1CN(C)S(=O)(=O)c1ccc(F)cc1` as the compound, how does the inhibition read?
A: -1.45% (inactive)

Q: With `Cc1ccc(S(=O)(=O)N(C)C[C@@H]2Oc3ccc(NC(=O)Nc4ccc5c(c4)OCO5)cc3C(=O)N([C@@H](C)CO)C[C@@H]2C)cc1` as the compound, how does the inhibition read?
A: 45.7% (inactive)

Q: For `O=C(CSc1ncnc2sc3c(c12)CCCC3)Nc1ccc(F)c(Cl)c1`, which inhibition is on record?
A: -1.63% (inactive)

Q: With `C[C@H](CO)N1C[C@H](C)[C@H](CN(C)CC2CCCCC2)Oc2ccc(NC(=O)CCCCCC(=O)Nc3ccccc3N)cc2CC1=O` as the compound, how does the inhibition read?
A: 141% (active)

Q: For `COc1ccccc1CCNC(=O)c1cnccn1`, which inhibition is on record?
A: 4.1% (inactive)

Q: For `Cc1ccc(S(=O)(=O)N(C)CC(=O)Nc2ccc(C#N)cc2)cc1`, which inhibition is on record?
A: -13.1% (inactive)

Q: With `C[C@H]1CN([C@@H](C)CO)C(=O)Cc2cc(NS(=O)(=O)c3ccc(F)cc3)ccc2O[C@H]1CN(C)Cc1ccc(C(F)(F)F)cc1` as the compound, how does the inhibition read?
A: 34.1% (inactive)

Q: With `C[C@@H]1CCCCO[C@H](CN(C)S(=O)(=O)c2ccccc2)[C@@H](C)CN([C@H](C)CO)C(=O)c2cc(NC(=O)Nc3ccc(F)cc3)ccc2O1` as the compound, how does the inhibition read?
A: 33.7% (inactive)

Q: With `O=C1CC(c2ccccc2)C(=O)N1c1ccc(F)cc1` (configuration not stated) as the compound, how does the inhibition read?
A: 22.5% (inactive)

Q: For `C[C@@H]1CCCCO[C@H](CN(C)S(=O)(=O)c2cccs2)[C@@H](C)CN([C@H](C)CO)C(=O)c2cc(NC(=O)Nc3ccccc3)ccc2O1`, which inhibition is on record?
A: 11.8% (inactive)

Q: With `C[C@@H]1CN([C@@H](C)CO)C(=O)c2cccc(NC(=O)Nc3ccc(F)cc3)c2O[C@@H]1CN(C)C(=O)Nc1ccccc1` as the compound, how does the inhibition read?
A: 35.8% (inactive)

Q: For `COc1ccc(CN(C)C[C@H]2Oc3c(NS(=O)(=O)c4ccc(Cl)cc4)cccc3C(=O)N([C@H](C)CO)C[C@@H]2C)cc1`, which inhibition is on record?
A: -1.33% (inactive)

Q: For `C[C@H]1CN([C@@H](C)CO)C(=O)c2cccc(NC(=O)C3CCCCC3)c2O[C@H]1CN(C)C(=O)NC1CCCCC1`, which inhibition is on record?
A: -16% (inactive)

Q: For `C[C@@H]1CN([C@@H](C)CO)C(=O)c2cccc(NC(=O)c3ccc(-c4nccs4)cc3)c2O[C@H]1CN(C)Cc1ccc(Cl)c(Cl)c1`, which inhibition is on record?
A: 97.3% (active)

Q: For `Cc1ccc(S(=O)(=O)Nc2ccc3c(c2)C(=O)N([C@H](C)CO)C[C@H](C)[C@H](CN(C)Cc2ccc(Cl)c(Cl)c2)O3)cc1`, which inhibition is on record?
A: 91% (active)

Q: For `CC(=O)c1cccc(NC(=O)CN(c2ccc(F)c(Cl)c2)S(C)(=O)=O)c1`, which inhibition is on record?
A: 13.8% (inactive)

Q: Which inhibition does the source give for `CC(C)NC(=O)Nc1ccc2c(c1)C(=O)N([C@@H](C)CO)C[C@@H](C)[C@H](CN(C)Cc1ccc(Cl)c(Cl)c1)O2` here?
A: 44.5% (inactive)

Q: For `Cc1noc(C)c1NC(=O)Nc1ccc2c(c1)C(=O)N([C@@H](C)CO)C[C@H](C)[C@H](CN(C)Cc1ccc(-c3ccccc3)cc1)O2`, which inhibition is on record?
A: 28.6% (inactive)

Q: Which inhibition does the source give for `C[C@H]1CN([C@@H](C)CO)C(=O)c2cc(NC(=O)Nc3ccc4c(c3)OCO4)ccc2O[C@H]1CN(C)S(=O)(=O)c1ccc(F)cc1` here?
A: 18.9% (inactive)

Q: For `COC(=O)c1cc(OC)c(OC)cc1NC(=O)COc1ccccc1Cl`, which inhibition is on record?
A: -12.9% (inactive)

Q: Which inhibition does the source give for `Oc1c(Cl)cc(Cl)cc1C1Nc2cc(C(F)(F)F)ccc2-n2cccc21` (configuration not stated) here?
A: 114% (active)

Q: For `Cc1ccc(NC(=O)CSc2ncnc3sc(C)c(C)c23)cc1`, which inhibition is on record?
A: 11.3% (inactive)

Q: For `CNC[C@H]1Oc2ccc(NS(=O)(=O)c3ccc(F)cc3)cc2CC(=O)N([C@H](C)CO)C[C@H]1C`, which inhibition is on record?
A: -15.6% (inactive)

Q: For `COc1cc(C2OC(c3cc(OC)c(OC)c(OC)c3)C(C)C2C)cc(OC)c1OC` (configuration not stated), which inhibition is on record?
A: 7.55% (inactive)

Q: Which inhibition does the source give for `C[C@H](CO)N1C[C@H](C)[C@H](CN(C)Cc2ccc(-c3ccccc3)cc2)Oc2ccc(NC(=O)Nc3ccc(F)cc3)cc2CC1=O` here?
A: 110% (active)

Q: With `Cc1cc(C(=O)Nc2cccc3c2O[C@@H](CN(C)Cc2ccc(C(=O)Nc4ccccc4N)cc2)[C@H](C)CN([C@@H](C)CO)C3=O)n(C)n1` as the compound, how does the inhibition read?
A: 89.1% (active)

Q: With `COc1ccc(S(=O)(=O)Nc2cccc3c2O[C@@H](CN(C)Cc2ccc(-c4ccccc4)cc2)[C@H](C)CN([C@H](C)CO)C3=O)cc1` as the compound, how does the inhibition read?
A: 22.4% (inactive)

Q: Which inhibition does the source give for `C[C@@H]1CN([C@H](C)CO)C(=O)Cc2cc(NS(C)(=O)=O)ccc2O[C@H]1CN(C)S(=O)(=O)c1ccccc1` here?
A: -9.84% (inactive)

Q: With `C[C@@H]1CN([C@H](C)CO)C(=O)Cc2cc(NC(=O)c3ccncc3)ccc2O[C@H]1CN(C)S(=O)(=O)c1cccs1` as the compound, how does the inhibition read?
A: 13.9% (inactive)

Q: With `Cn1c(OCc2cccnc2)nc2c1c(=O)n(Cc1ccc(Cl)c(Cl)c1)c(=O)n2C` as the compound, how does the inhibition read?
A: 27.8% (inactive)

Q: Which inhibition does the source give for `Cc1noc(C)c1NC(=O)Nc1ccc2c(c1)C(=O)N([C@@H](C)CO)C[C@H](C)[C@@H](CN(C)C(=O)Nc1ccccc1)O2` here?
A: -19% (inactive)

Q: For `N#Cc1c(NC(=O)CCn2cnc3ccccc3c2=O)sc2c1CCCC2`, which inhibition is on record?
A: 27.7% (inactive)

Q: With `C[C@@H]1CN([C@@H](C)CO)C(=O)c2cc(NS(C)(=O)=O)ccc2O[C@H]1CN(C)C(=O)Nc1ccc(F)cc1` as the compound, how does the inhibition read?
A: 37.9% (inactive)

Q: Which inhibition does the source give for `C[C@@H]1CN([C@H](C)CO)C(=O)Cc2cc(NS(=O)(=O)c3cccs3)ccc2O[C@@H]1CN(C)Cc1ccc(C(=O)O)cc1` here?
A: -19.7% (inactive)

Q: With `COc1ccc(S(=O)(=O)Nc2ccc3c(c2)C(=O)N([C@H](C)CO)C[C@H](C)[C@@H](CN(C)Cc2ccc(-c4ccccc4)cc2)O3)cc1` as the compound, how does the inhibition read?
A: 39.1% (inactive)

Q: With `C[C@H](CO)N1C[C@H](C)[C@@H](CN(C)S(=O)(=O)c2ccc(F)cc2)Oc2c(NC(=O)Nc3ccccc3)cccc2C1=O` as the compound, how does the inhibition read?
A: 8.66% (inactive)

Q: Which inhibition does the source give for `COc1ccc(CCCOC(Cn2ccnc2)c2ccc(OC)cc2)cc1` (configuration not stated) here?
A: 114% (active)

Q: For `Cc1cc2c(=O)n(C)c(SCC(=O)c3cc4ccccc4o3)nc2s1`, which inhibition is on record?
A: -4.22% (inactive)

Q: With `C[C@@H]1CN([C@@H](C)CO)C(=O)c2cc(NC(=O)Cc3ccccc3)ccc2O[C@@H]1CN(C)CC1CCCCC1` as the compound, how does the inhibition read?
A: 17.8% (inactive)

Q: Which inhibition does the source give for `CCn1c(SCC(=O)Nc2sc3c(c2C#N)CCCC3)nnc1-c1ccccc1O` here?
A: -7.99% (inactive)

Q: For `O=C(c1ccccc1)c1cnn(-c2ccc(Cl)cc2)n1`, which inhibition is on record?
A: 18.2% (inactive)

Q: Which inhibition does the source give for `O=C(CSc1nnc(-c2ccco2)n1-c1ccccc1)Nc1ccc(F)cc1` here?
A: 3.32% (inactive)

Q: Which inhibition does the source give for `O=C(CSc1nc2sc3c(c2c(=O)[nH]1)CCC3)Nc1ccccc1C(F)(F)F` here?
A: 26% (inactive)
